The campaign covered roughly 5,500 compounds. About 2,000 (36%) were called active. Roughly 18% stayed inconclusive and do not appear here. Rule as the data show it: active = normalized growth mostly below about 0.91 (no sharp cut-off); inconclusive = no clear call, values can overlap the other calls; inactive = mostly above about 0.92. The list shows a part of the results.
Experiment: chemical genetic growth profiling, strain panel (AID 1159580);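 also: tested at 20 µM; growth read once vehicle control cultures reached saturation at 30 °C; 1 = growth at the plate median or of vehicle wells; lower values mean less growth of the strain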
Conditions: growth OD
[1] = S. cerevisiae deletion strains, locus YHR030C, strain SLT2, stronger effect = lower value
[2] = S. cerevisiae deletion strains, locus YHR079C, strain IRE1, stronger effect = lower value
[3] = S. cerevisiae deletion strains, locus YJL095W, strain BCK1, stronger effect = lower value
[4] = S. cerevisiae deletion strains, locus YJR066W, strain TOR1, stronger effect = lower value
[5] = S. cerevisiae deletion strains, locus YLR113W, strain HOG1, stronger effect = lower value
[6] = S. cerevisiae deletion strains, locus YNL183C, strain NPR1, stronger effect = lower value
[7] = S. cerevisiae deletion strains, locus YOR231W, strain MKK1, stronger effect = lower value
[8] = S. cerevisiae deletion strains, locus YPL256C, strain CLN2, stronger effect = lower value
[9] = S. cerevisiae deletion strains, locus YDL101C, strain DUN1, stronger effect = lower value
[10] = S. cerevisiae deletion strains, locus YOR061W, strain CKA2, stronger effect = lower value

Measured: normalized growth

CN[C@H]1C[C@@H](N)[C@H](O)[C@@H](O[C@@H]2O[C@H](CO)[C@@H]3OC4(O[C@@H]3[C@@H]2O)O[C@H](C(N)CO)[C@H](O)[C@H](O)[C@H]4O)[C@@H]1O (some centres not stated)
inactive: [1] 1.05 | [2] 1.05 | [3] 1.05 | [4] 0.982 | [5] 1.02 | [6] 0.969 | [7] 1.03 | [8] 1.03

Nc1nc2ncc(C(=O)O)nc2c(=O)[nH]1
inactive: S. cerevisiae deletion strains, locus YAL013W, strain DEP1, stronger effect = lower value 1.01 | S. cerevisiae deletion strains, locus YBR021W, strain FUR4, stronger effect = lower value 1 | S. cerevisiae deletion strains, locus YBR229C, strain ROT2, stronger effect = lower value 1.01 | S. cerevisiae deletion strains, locus YCL029C, strain bik1, stronger effect = lower value 1.03 | S. cerevisiae deletion strains, locus YDL035C, strain GPR1, stronger effect = lower value 1 | S. cerevisiae deletion strains, locus YDL074C, strain BRE1, stronger effect = lower value 1.01 | [9] 1.01 | S. cerevisiae deletion strains, locus YDL134C, strain PPH21, stronger effect = lower value 1.01 | S. cerevisiae deletion strains, locus YDL185W, strain tfp1, stronger effect = lower value 1.04 | S. cerevisiae deletion strains, locus YDL192W, strain arf1, stronger effect = lower value 1.03 | S. cerevisiae deletion strains, locus YDR101C, strain arx1, stronger effect = lower value 1.03 | S. cerevisiae deletion strains, locus YDR162C, strain NBP2, stronger effect = lower value 1.03 | S. cerevisiae deletion strains, locus YDR318W, strain mcm21, stronger effect = lower value 1.02 | S. cerevisiae deletion strains, locus YDR388W, stronger effect = lower value 1.02 | S. cerevisiae deletion strains, locus YDR502C, strain sam2, stronger effect = lower value 1.04 | S. cerevisiae deletion strains, locus YEL061C, strain CIN8, stronger effect = lower value 1.01 | S. cerevisiae deletion strains, locus YER110C, stronger effect = lower value 1.05 | S. cerevisiae deletion strains, locus YER155C, strain BEM2, stronger effect = lower value 1.01 | S. cerevisiae deletion strains, locus YER167W, strain BCK2, stronger effect = lower value 1.01 | S. cerevisiae deletion strains, locus YGL078C, strain dbp3, stronger effect = lower value 1.03 | S. cerevisiae deletion strains, locus YGL086W, strain mad1, stronger effect = lower value 1 | S. cerevisiae deletion strains, locus YGL248W, strain PDE1, stronger effect = lower value 1.02 | S. cerevisiae deletion strains, locus YGR078C, strain PAC10, stronger effect = lower value 1.01 | S. cerevisiae deletion strains, locus YGR135W, strain pre9, stronger effect = lower value 1.01 | S. cerevisiae deletion strains, locus YGR252W, strain gcn5, stronger effect = lower value 1.07 | [1] 1.01 | S. cerevisiae deletion strains, locus YHR079C, strain IRE1 (second series), stronger effect = lower value 1.05 | S. cerevisiae deletion strains, locus YHR094C, strain hxt1, stronger effect = lower value 1.04 | S. cerevisiae deletion strains, locus YHR129C, strain ARP1, stronger effect = lower value 1.01 | S. cerevisiae deletion strains, locus YHR200W, strain rpn10, stronger effect = lower value 1 | S. cerevisiae deletion strains, locus YIL066C, strain RNR3, stronger effect = lower value 1.02 | S. cerevisiae deletion strains, locus YIL073C, strain SPO22, stronger effect = lower value 1.1 | S. cerevisiae deletion strains, locus YIL125W, strain kgd1, stronger effect = lower value 1.03 | S. cerevisiae deletion strains, locus YIR030C, strain dcg1, stronger effect = lower value 1.04 | [3] 1.01 | S. cerevisiae deletion strains, locus YJL134W, strain LCB3, stronger effect = lower value 1.01 | S. cerevisiae deletion strains, locus YJL168C, strain set2, stronger effect = lower value 1.05 | S. cerevisiae deletion strains, locus YJL187C, strain SWE1 (second series), stronger effect = lower value 1.01 | S. cerevisiae deletion strains, locus YJR043C, strain POL32, stronger effect = lower value 0.997 | S. cerevisiae deletion strains, locus YKL009W, strain mrt4, stronger effect = lower value 1.02 | S. cerevisiae deletion strains, locus YKL068W, stronger effect = lower value 1.03 | S. cerevisiae deletion strains, locus YKL085W, strain MDH1 (second series), stronger effect = lower value 1.01 | S. cerevisiae deletion strains, locus YKL085W, strain MDH1, stronger effect = lower value 1.01 | S. cerevisiae deletion strains, locus YKR001C, strain vps1, stronger effect = lower value 1.02 | S. cerevisiae deletion strains, locus YLR039C, strain RIC1, stronger effect = lower value 1.03 | S. cerevisiae deletion strains, locus YLR058C, strain SHM2, stronger effect = lower value 1.01 | S. cerevisiae deletion strains, locus YLR102C, strain apc9, stronger effect = lower value 1.04 | S. cerevisiae deletion strains, locus YLR262C, strain YPT6, stronger effect = lower value 1.03 | S. cerevisiae deletion strains, locus YLR268W, strain sec22, stronger effect = lower value 1.04 | S. cerevisiae deletion strains, locus YLR330W, strain CHS5, stronger effect = lower value 1.01 | S. cerevisiae deletion strains, locus YLR342W, strain FKS1 (second series), stronger effect = lower value 0.998 | S. cerevisiae deletion strains, locus YLR371W, strain rom2, stronger effect = lower value 1.06 | S. cerevisiae deletion strains, locus YLR418C, strain cdc73, stronger effect = lower value 1.03 | S. cerevisiae deletion strains, locus YML016C, strain PPZ1, stronger effect = lower value 1.01 | S. cerevisiae deletion strains, locus YML032C, strain rad52, stronger effect = lower value 1.02 | S. cerevisiae deletion strains, locus YML124C, strain tub3, stronger effect = lower value 1.02 | S. cerevisiae deletion strains, locus YMR078C, strain ctf18, stronger effect = lower value 1.05 | S. cerevisiae deletion strains, locus YMR223W, strain ubp8, stronger effect = lower value 1.03 | S. cerevisiae deletion strains, locus YMR307W, strain GAS1, stronger effect = lower value 1.01 | S. cerevisiae deletion strains, locus YNL067W, strain RPL9B, stronger effect = lower value 1.01 | S. cerevisiae deletion strains, locus YNL153C, strain GIM3, stronger effect = lower value 1.01 | S. cerevisiae deletion strains, locus YNL233W, strain BNI4, stronger effect = lower value 1 | S. cerevisiae deletion strains, locus YNL250W, strain rad50, stronger effect = lower value 1.03 | S. cerevisiae deletion strains, locus YNL271C, strain bni1, stronger effect = lower value 1.03 | S. cerevisiae deletion strains, locus YNL298W, strain CLA4, stronger effect = lower value 1.04 | S. cerevisiae deletion strains, locus YNL307C, strain MCK1, stronger effect = lower value 1.06 | S. cerevisiae deletion strains, locus YNL322C, strain KRE1, stronger effect = lower value 1.01 | S. cerevisiae deletion strains, locus YNR052C, strain pop2, stronger effect = lower value 1.03 | S. cerevisiae deletion strains, locus YOL012C, strain htz1 1.02 | S. cerevisiae deletion strains, locus YOL147C, strain pex11, stronger effect = lower value 1.04 | [10] 1.02 | S. cerevisiae deletion strains, locus YOR069W, strain VPS5, stronger effect = lower value 1.01 | S. cerevisiae deletion strains, locus YOR136W, strain idh2, stronger effect = lower value 1.04 | S. cerevisiae deletion strains, locus YOR144C, strain elg1, stronger effect = lower value 1.03 | S. cerevisiae deletion strains, locus YOR184W, strain ser1, stronger effect = lower value 1.04 | S. cerevisiae deletion strains, locus YOR316C, strain cot1, stronger effect = lower value 1.06 | S. cerevisiae deletion strains, locus YPL055C, strain LGE1, stronger effect = lower value 1.01 | S. cerevisiae deletion strains, locus YPR119W, strain clb2, stronger effect = lower value 1.03 | S. cerevisiae deletion strains, locus YPR141C, strain kar3, stronger effect = lower value 1.02 | S. cerevisiae deletion strains, locus YPR163C, strain tif3, stronger effect = lower value 1.05 | S. cerevisiae deletion strains, locus YPR167C, strain met16, stronger effect = lower value 1.06 | S. cerevisiae deletion strains, strain wtn01, stronger effect = lower value 1.02 | S. cerevisiae strains, strain wild type, stronger effect = lower value 1.01

COC(=O)C1=C(C)NC(C)=C(C(=O)OC)C1c1ccc(Cl)cc1Cl
inactive: S. cerevisiae deletion strains, locus YAR019C, strain CDC15, stronger effect = lower value 0.973 | S. cerevisiae deletion strains, locus YBL105C, strain PKC1, stronger effect = lower value 0.976 | S. cerevisiae deletion strains, locus YBR135W, strain CKS1, stronger effect = lower value 0.971 | S. cerevisiae deletion strains, locus YBR136W, strain MEC1, stronger effect = lower value 0.976 | S. cerevisiae deletion strains, locus YBR160W, strain CDC28, stronger effect = lower value 0.981 | S. cerevisiae deletion strains, locus YDL017W, strain CDC7, stronger effect = lower value 0.979 | S. cerevisiae deletion strains, locus YDL028C, strain MPS1, stronger effect = lower value 0.977 | [9] 0.973 | S. cerevisiae deletion strains, locus YDL108W, strain KIN28, stronger effect = lower value 0.967 | S. cerevisiae deletion strains, locus YDL132W, strain cdc53, stronger effect = lower value 0.967 | S. cerevisiae deletion strains, locus YDL214C, strain PRR2, stronger effect = lower value 0.917 | S. cerevisiae deletion strains, locus YDR052C, strain DBF4, stronger effect = lower value 0.986 | S. cerevisiae deletion strains, locus YDR054C, strain cdc34, stronger effect = lower value 0.967 | S. cerevisiae deletion strains, locus YDR226W, strain ADK1, stronger effect = lower value 0.972 | S. cerevisiae deletion strains, locus YDR477W, strain SNF1, stronger effect = lower value 0.909 | S. cerevisiae deletion strains, locus YER123W, strain YCK3, stronger effect = lower value 0.887 | S. cerevisiae deletion strains, locus YER133W, strain GLC7, stronger effect = lower value 0.889 | S. cerevisiae deletion strains, locus YFL009W, strain cdc4, stronger effect = lower value 0.968 | S. cerevisiae deletion strains, locus YFL029C, strain CAK1, stronger effect = lower value 0.969 | S. cerevisiae deletion strains, locus YFR003C, strain YPI1, stronger effect = lower value 0.98 | S. cerevisiae deletion strains, locus YFR019W, strain FAB1, stronger effect = lower value 0.949 | S. cerevisiae deletion strains, locus YFR028C, strain CDC14, stronger effect = lower value 0.974 | S. cerevisiae deletion strains, locus YGR040W, strain KSS1, stronger effect = lower value 0.914 | S. cerevisiae deletion strains, locus YGR052W, strain FMP48, stronger effect = lower value 0.989 | S. cerevisiae deletion strains, locus YGR092W, strain DBF2, stronger effect = lower value 0.88 | [1] 0.99 | [2] 0.963 | S. cerevisiae deletion strains, locus YHR082C, strain KSP1, stronger effect = lower value 0.97 | S. cerevisiae deletion strains, locus YHR205W, strain SCH9, stronger effect = lower value 0.943 | S. cerevisiae deletion strains, locus YIL147C, strain SLN1, stronger effect = lower value 0.961 | [3] 0.961 | S. cerevisiae deletion strains, locus YJL128C, strain PBS2, stronger effect = lower value 0.98 | S. cerevisiae deletion strains, locus YJL157C, strain FAR1, stronger effect = lower value 0.928 | S. cerevisiae deletion strains, locus YJR016C, strain ILV3, stronger effect = lower value 0.972 | S. cerevisiae deletion strains, locus YJR066W, strain TOR1 (second series), stronger effect = lower value 0.908 | [4] 0.999 | S. cerevisiae deletion strains, locus YKL048C, strain ELM1, stronger effect = lower value 0.949 | S. cerevisiae deletion strains, locus YKL067W, strain YNK1, stronger effect = lower value 0.947 | S. cerevisiae deletion strains, locus YKL101W, strain HSL1, stronger effect = lower value 0.936 | S. cerevisiae deletion strains, locus YKL193C, strain SDS22, stronger effect = lower value 0.978 | S. cerevisiae deletion strains, locus YKL203C, strain TOR2, stronger effect = lower value 0.975 | [5] 0.912 | S. cerevisiae deletion strains, locus YLR133W, strain CKI1, stronger effect = lower value 0.956 | S. cerevisiae deletion strains, locus YLR403W, strain SFP1, stronger effect = lower value 0.88 | S. cerevisiae deletion strains, locus YML070W, strain DAK1, stronger effect = lower value 0.911 | S. cerevisiae deletion strains, locus YMR001C, strain CDC5, stronger effect = lower value 0.972 | S. cerevisiae deletion strains, locus YMR205C, strain PFK2 (second series), stronger effect = lower value 0.956 | S. cerevisiae deletion strains, locus YMR277W, strain FCP1, stronger effect = lower value 0.978 | S. cerevisiae deletion strains, locus YNL006W, strain LST8, stronger effect = lower value 0.973 | S. cerevisiae deletion strains, locus YNL020C, strain ARK1, stronger effect = lower value 0.94 | S. cerevisiae deletion strains, locus YNL161W, strain CBK1, stronger effect = lower value 0.987 | [6] 0.985 | S. cerevisiae deletion strains, locus YNL207W, strain RIO2, stronger effect = lower value 0.973 | S. cerevisiae deletion strains, locus YNL222W, strain SSU72, stronger effect = lower value 0.973 | S. cerevisiae deletion strains, locus YNL307C, strain MCK1 (second series), stronger effect = lower value 0.947 | S. cerevisiae deletion strains, locus YOL078W, strain AVO1, stronger effect = lower value 0.991 | S. cerevisiae deletion strains, locus YOL136C, strain PFK27, stronger effect = lower value 0.918 | [10] 0.93 | S. cerevisiae deletion strains, locus YOR119C, strain RIO1, stronger effect = lower value 0.945 | [7] 0.933 | S. cerevisiae deletion strains, locus YOR329C, strain SCD5, stronger effect = lower value 0.984 | S. cerevisiae deletion strains, locus YPL031C, strain PHO85, stronger effect = lower value 0.884 | S. cerevisiae deletion strains, locus YPL153C, strain RAD53, stronger effect = lower value 0.866 | S. cerevisiae deletion strains, locus YPL204W, strain HRR25, stronger effect = lower value 0.898 | S. cerevisiae deletion strains, locus YPL209C, strain IPL1, stronger effect = lower value 0.985 | [8] 0.971 | S. cerevisiae deletion strains, locus YPR025C, strain CCL1, stronger effect = lower value 0.979 | S. cerevisiae deletion strains, locus YPR106W, strain ISR1, stronger effect = lower value 0.975 | S. cerevisiae deletion strains, locus YPR111W, strain DBF20, stronger effect = lower value 0.975 | S. cerevisiae deletion strains, strain NNK1, stronger effect = lower value 0.977 | S. cerevisiae deletion strains, strain TSCII, stronger effect = lower value 0.968
